From PubChem BioAssay (NCATS)
Inconclusive results are not listed. A call without a number means that no potency is given here. Activity calls are given as the source filed them. Calls follow the shape of the dose curve; as a rule, active = well fitted inhibition curve with a large enough effect; inconclusive = small, poorly fitted or top-dose-only effect; inactive = no such curve, though single readings can be large or run the other way.

What follows are compounds tested on Zika virus NS2B-NS3 protease (linked construct) (assay: Primary screen NINDS Rhodamine qHTS for Zika virus inhibitors (AID 1347160; also: nearly all actives have a fitted effect of over 55% in size)). Settings: purified NS2B-NS3 protease, Rhodamine110 substrate fluorescence; series mostly up to 33.1 µM.
In short: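 In 10 mM Tris-HCl pH 8.0 containing 0.01% Tween 20, linked NS2B-NS3 protease (25 nM final) is exposed to test compounds for 15 min. Cleavage of 1.5 microM Rhodamine110 substrate is tracked by fluorescence over 15 min.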

| Compound | Potency |
| --- | --- |
| O=c1[nH]ccc2nc(-c3ccc(CN4CCC(c5nc(-c6ccccn6)n[nH]5)CC4)cc3)c(-c3ccccc3)cc12 | inactive |
| CC1(C)COC(=O)[C@@H]1O[C@@H]1O[C@H](CO)[C@@H](O)[C@H](O)[C@H]1O | inactive |
| C[C@]12CC[C@@H]3c4ccc(O)cc4CC[C@H]3[C@@H]1C[C@@H](O[C@@H]1O[C@H](C(=O)O)[C@@H](O)[C@H](O)[C@H]1O)[C@@H]2O | inactive |
| O=C(NC/C=C/CN1CCN(c2cccc(Cl)c2Cl)CC1)c1ccc(-c2ccccn2)cc1 | inactive |
| CC(=O)/C=C/C1C(C)CC(O[C@@H]2O[C@H](CO)[C@@H](O)[C@H](O)[C@H]2O)CC1(C)C (stereo partly specified) | inactive |
| C=C1CC[C@@H]2[C@](C)(CO)[C@H](O[C@@H]3O[C@H](CO)[C@@H](O)[C@H](O)[C@H]3O)CC[C@@]2(C)[C@@H]1C/C=C1/C(=O)OC[C@H]1O | inactive |
| CC(=O)OC1C(O)/C(C)=C\C2C(OC(=O)c3ccccc3)C(C)CC2(OC(C)=O)C(OC(C)=O)C(C)/C=C/C(C)(C)C1OC(C)=O (stereo unspecified) | inactive |
| CC(=O)O[C@@H]1C(O)C[C@@]2(C)C(CC[C@@H](C)C23Cc2c(O)cc4c(c2O3)CNC4=O)C1(C)C (stereo partly specified) | inactive |
| CC(=O)OC/C(=C/C(=O)O)CC[C@@H]1C(C)=CC(=O)[C@@H]2C(C)(C)CCC[C@@]12C | inactive |
| C=C1CC/C=C(/CO)C(=O)C[C@@H]2[C@@H]1C[C@@]2(C)COC(C)=O | inactive |
| C/C=C/C=C/C=C/C(=O)O[C@@H]1C=C(CO)[C@](O)(CO)[C@@]2(C)CCCC(C)(C)[C@H]12 | inactive |
